Calls of active or inactive are those of the source. How the source made its calls: active means hit-call score of the fitted dose curve at least 0.9, where 1 is the maximum; inactive means score below 0.9.

The assay in a line: STM_H9_OrnithineISnorm_perc: Stemina devTOX quickPredict H9 human embryonic stem cell (hESC)-based Assay for Ornithine (ORN) Metabolite Biomarker, Normalized (AID 2283712).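 Further: ornithine released into spent medium during last day measured by mass spectrometry.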 From the text:
STM_H9_secretome utilizes undifferentiated H9 cells to measure relative changes in two metabolites, ornithine (ORN) and cystine (CYSS) in the secretome, targeting a critical drop in the ORN/CYSS ratio as a biomarker for developmental toxicity.STM_H9_OrnithineISnorm is one of 10 components calculated in the STM_H9_secretome assay. It measures the integrated area of the endogenous ornithine normalized to the spiked-in isotopically labeled standard and to the median value of the 0.1% DMSO neutral control treatment using UPLC-HRMS technology.Data from the assay component STM_H9_OrnithineISnorm_perc was analyzed at the assay endpoint STM_H9_OrnithineISnorm_perc in the positive analysis fitting direction relative to DMSO as the negative control and baseline of activity. Using a type of binding reporter, gain or loss-of-signal activity can be used to understand relative metabolite change.
H9 hESCs maintained in a pluripotent state were exposed to test compound for 72h with chemical replenishment with media replacement every 24h. Cell-conditioned media from the final 24-h treatment period was collected for analysis of the targeted biomarker, and cell viability of the corresponding cell layer was assessed. The chemical library was tested in blinded fashion. Each test plate included 1uM Methotrexate (MTX; Selleck Chemicals, Houston, Texas) as a positive reference, 5 nM MTX as a negative reference, 0.1% DMSO as the neutral (vehicle) control, and sample-level media blanks.H9 cell-conditioned media from the final 24-h treatment period was collected for analysis of the targeted biomarker and cell viability was measured from the corresponding cell layer. Cell viability was measured using the CellTiter-Fluor assay (Promega, Madison, Wisconsin) based on proteolytic cleavage of a substrate to fluorescent signal proportional to the number of living cells. The cell viability Relative Fluorescence Unit (RFU) was background corrected and normalized to mean RFU of the neutral control (0.1% DMSO). The collected H9-cell-conditioned media samples were processed for targeted biomarker analysis as described (Palmer et al., 2013). Briefly, spent media samples were deproteinized (40% acetonitrile) and processed for UPLC-HRMS. Data acquisition was performed using 4 separate UPLC-HRMS systems, consisting of an Agilent 1290 Infinity LC system (Agilent Technologies) interfaced with an Agilent high-resolution mass spectrometer (models G6520A, G6520B, G6530A, and G6224A). A Waters Acquity UPLC BEH Amide column (2.1mm x 50mm, 1.7lm particle size; Waters, Milford, Massachusetts) maintained at 40C was applied for separation of metabolites using a 6.5min solvent gradient with 0.1% formic acid in water and 0.1% formic acid in acetonitrile (1.0ml/min flow rate). Data were acquired using MassHunter Acquisition software (version B 04.00, Agilent Technologies). The extracted ion chromatogram (EIC) areas for ORN, CYSS, and their respective spike-in C13-standards were determined using the Agilent MassHunter Quantitative Analysis software, version B.05.00 or newer (Agilent Technologies), and data were normalized as described in Palmer et al. (2017).
With `CO[C@H]1/C=C/O[C@@]2(C)Oc3c(C)c(O)c4c(O)c(c(/C=N/N5CCN(C)CC5)c(O)c4c3C2=O)NC(=O)/C(C)=C\C=C\[C@H](C)[C@H](O)[C@@H](C)[C@@H](O)[C@@H](C)[C@H](OC(C)=O)[C@@H]1C`, the outcome was inactive.

As to `NC(=O)c1nc(-c2cccc(-c3cc(F)ccc3OCC(F)(F)C(F)(F)F)c2)n[nH]1`, the result was inactive.

As for `Cc1c2ccccc2c(C)c2c1ccc1ccccc12`, the result was inactive.

Turning to `OCCO`, the result was inactive.

By AC50 is commonly meant the concentration at which the activity in the assay is half-maximal. Take `O=C(Nc1ccc(Cl)cc1)Nc1ccc(Cl)c(Cl)c1`: the AC50 was 0.000976 µM (active).

For the compound `CC/C(=C(/CC)c1ccc(O)cc1)c1ccc(O)cc1`, the result was inactive.

With `CCCCCCCCN(C)CCCCCCCC`, the result was inactive.

`CC(C)(c1cc(Br)c(O)c(Br)c1)c1cc(Br)c(O)c(Br)c1`: the outcome was inactive.

In the case of `CCOC(=O)O[C@H](C)OC(=O)c1ccc2c(c1)cc(C(=O)NC1CCN(C(C)C)CC1)n2Cc1cc(-c2ccc(Cl)s2)on1`, the result was inactive.

Consider `O=c1c(-c2ccc(O)cc2)coc2cc(O)cc(O)c12`, for which the AC50 is 48.8 µM (active).

With `CN(C[C@@H](CC[N+]12CCC(C3CCCCC3)(CC1)CC2)c1ccc(Cl)c(Cl)c1)C(=O)c1cc(C(F)(F)F)cc(C(F)(F)F)c1`, the AC50 was 7.48 µM (active).

For the compound `COc1cccc([C@H](O)C2CCN(CCc3ccc(F)cc3)CC2)c1OC`, the result was inactive.

For the compound `Clc1cc(Cl)c2c(c1)N=C1CCCCCN1C2`, the outcome was inactive.

For `CN(C)c1ccc(C(=C2C=CC(=[N+](C)C)C=C2)c2ccc(N(C)C)cc2)cc1`, the concentration at half-maximal activity (AC50) was 0.592 µM (active).

With `Cc1cn([C@H]2C[C@H](N=[N+]=[N-])[C@@H](CO)O2)c(=O)[nH]c1=O`, the result was inactive.

For `CN(C)C(=O)C1(N2CCCCC2)CCN(CC[C@@]2(c3ccc(Cl)c(Cl)c3)CN(C(=O)c3ccccc3)CCO2)CC1`, the AC50 was 8.19 µM (active).

On to `COc1ccc2cc(S(=O)(=O)N[C@H](CC(=O)N[C@H](Cc3ccc(CN4[C@H](C)CCC[C@@H]4C)cc3)C(=O)N(C)C(C)C)c3ccc4c(c3)OCO4)ccc2c1`, for which the concentration at half-maximal activity (AC50) is 18.4 µM (active).

Regarding `COc1cc(C(=O)NC2CCN(C)CC2)ccc1Nc1ncc2c(n1)N(C1CCCC1)CC(F)(F)C(=O)N2C`, the concentration at half-maximal activity (AC50) is 0.0393 µM (active).

On to `CCCCCCCCCCCC[N+](C)(C)C`, for which the half-maximal activity concentration (AC50) was 7.79 µM (active).

As to `CCCCOC(=O)c1ccc(O)cc1`, the AC50 is 42.3 µM (active).

As for `CN1C(=O)N(c2ccccc2Br)Cc2cnc(Nc3ccc4c(c3)OCC(CO)O4)nc21` (configuration not stated), the AC50 is 1.42 µM (active).

With `CC[C@H](NC(=O)c1cc(F)ccc1NS(=O)(=O)c1cccc2cccnc12)c1ccccc1`, the result was inactive.

On to `CC(=O)N1CCN(c2ccc(OC[C@H]3CO[C@](Cn4ccnc4)(c4ccc(Cl)cc4Cl)O3)cc2)CC1`, for which the AC50 is 8.18 µM (active).

`O=C=NCCCCCCN=C=O`: the AC50 is 0.0164 µM (active).

Take `CN1C(=O)CC[C@H]1c1cccnc1`: the outcome was inactive.

With `CCCCCCCCOC(=O)c1cc(O)c(O)c(O)c1`, the half-maximal activity concentration (AC50) was 2.13 µM (active).

On to `CC(C)(C)c1cc(/C=C2\SC(N)=NC2=O)cc(C(C)(C)C)c1O`, for which the outcome was inactive.

Values taken from PubChem BioAssay (EPA / NIEHS).
